# Measurements published in PubChem BioAssay (NCATS).
# Several values for one entry are separate records, joined by “and”; a condition that tells them apart may be missing. Equal values may be shown once. Unmarked numbers belong to inactive results. Inconclusive results are not listed. Where a call stands in place of a potency, no number is given. Activity calls are given as the source filed them. Unless noted, the call rests on the fitted dose curve; in most records, active means well fitted curve in either direction with a large enough effect (not every such curve was filed as active); inconclusive means small, poorly fitted or top-dose-only effect, or another doubt; inactive means flat fitted curve, though single readings scatter.
# Columns and labels:
# [1] = AP1 Signaling Pathway (AID 357);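 further: ME-180 reporter cells stimulated with EGF at its EC50 level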
# Outline: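 Read-out was the 460nm/530nm emission ratio (excitation 405nm) after CCF4 loading for 2.5 hours at room temperature. Cells carried an AP-1-driven beta-lactamase reporter, were stimulated with EC50 EGF plus compound for 5 hours, and AC50 values came from titrations.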
# [2] = biological target: Cytochrome P450 1A2 (Homo sapiens) (UniProt P05177); experiment: p450-cyp1a2 (AID 410; calls by dose curve; further: potency means the concentration at half of the fitted maximal effect)
# Outline: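 20nM CYP1A2 with 100uM Luciferin-ME (at Km) in 100mM KPO4; compound preincubated 10 min, NADPH regeneration added, 60 min at room temperature. Luciferin quantified by luminescence after detection reagent; normalized to 57 uM furafylline.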
# [3] = Cell Viability - Jurkat (AID 426;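 active means dose-dependent loss of cell ATP signal giving a full or clear fitted curve, ranked by lower potency value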; further: potency means the concentration at half of the fitted maximal effect); details: qHTS
# Outline: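 Jurkat (Clone E6-1) cells, 5000/well in complete medium, exposed to compounds for 40 hr at 37C; intracellular ATP measured by CellTiter-Glo luminescence after 20 min at room temperature. AC50 from Hill fits.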
# [4] = Cell Viability - Hek293 (AID 427;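 active means compounds whose dose-response curve shows a full or clear partial loss of cell viability, called from curve shape rather than a numeric limit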;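 further: potency means the concentration at half of the fitted maximal effect; cells exposed to compound for 40 hours at 37 °C before reading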); details: qHTS
# Outline: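 Luminescent ATP content (CellTiter-Glo, 20 min at room temperature) was measured after a 40 hr, 37 °C compound exposure of HEK293 cells. AC50 values came from Hill-equation fits of qHTS concentration-response data normalized to DMSO and 100 uM tamoxifen.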
# [5] = Cell Viability - HepG2 (AID 433; calls by dose curve;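 further: potency means the concentration at half of the fitted maximal effect; potency for ATP loss meaning cytotoxicity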); details: qHTS
# Outline: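 HepG2 hepatocellular carcinoma cells (1500/well) were treated with compounds for 40 h at 37 °C in complete medium; intracellular ATP was read by CellTiter-Glo luminescence. Data were normalized to DMSO and 100 uM tamoxifen, and AC50 came from Hill fits.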
# [6] = Cell Viability - MRC5 (AID 434; calls by dose curve;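 further: potency means the concentration at half of the fitted maximal effect; potency reflects cytotoxicity seen as loss of intracellular ATP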); details: MRC5 lung fibroblast viability, qHTS
# Outline: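 qHTS cytotoxicity in human lung fibroblast MRC5 cells; 40 hr treatment, 37 °C; cellular ATP by luciferase luminescence; DMSO = 0%, 100 uM tamoxifen = 100% inhibition; Hill-fit AC50.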
# [7] = Cell Viability - SK-N-SH (AID 435; calls by dose curve;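 further: potency means the concentration at half of the fitted maximal effect; compound exposure lasted 40 h at 37 °C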); details: SK-N-SH neuroblastoma cell viability qHTS
# Outline: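 SK-N-SH human neuroblastoma cells (1500/well) were exposed to compounds in complete medium for 40 h at 37 °C, and intracellular ATP was then measured by CellTiter-Glo luminescence. AC50 was taken from Hill fits, normalized to DMSO and 100 uM tamoxifen.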
# [8] = NFAT Signaling Pathway (AID 444); details: Jurkat NFAT-bla M1, carbachol, beta-lactamase ratio, 5 h; at 17.2 µM (top of the series) unless noted;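 further: carbachol stimulus at about its EC50 of 1 µM final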
# Outline: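 Read-out: CCF4 FRET ratio (460 nm/530 nm) after 1 h RT dye loading, used for %activity and AC50 from titration series. Cells: Jurkat NFAT-β-lactamase/M1 line, treated with compound plus 1 uM carbachol for 5 h, 37 °C.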
# [9] = Stat Signaling Pathway (AID 446);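 further: ME-180 cervical cancer cells given 40 pM IL-6 alongside compound; SIE-controlled beta-lactamase reporter measured as 460/530 nm FRET emission ratio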
# Outline: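 Reporter line: ME-180 cervical carcinoma, SIE-beta-lactamase. Treatment: compound with 40 pM IL-6, 5 hrs, 37 C, in low-serum OPTI-MEM with 10 mM HEPES pH 7.3. Detection: 460/530 nm fluorescence.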
# [10] = biological target: Glucocorticoid receptor (Homo sapiens) (UniProt P04150); experiment: GR-GFP Redistribution (AID 450;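 active means compounds whose dose series gives a full or clear partial fitted curve of increased nuclear translocation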; further: potency means the concentration at half of the fitted maximal effect); details: U2OS GR-GFP nuclear translocation, laser cytometry, 2 h
# [11] = biological target: Glucocorticoid receptor (Homo sapiens) (UniProt P04150); experiment: GR-EFC Redistribution (AID 451; calls by dose curve; further: potency means the concentration at half of the fitted maximal effect); details: CHO-K1 GR-EFC translocation, beta-gal luminescence, 2 h
# Outline: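 Translocation of GR-ED fusion to nuclear EA restores b-gal, read by luminescence after 1 h room-temperature detection. Engineered CHO-K1 biosensor cells, 1,000/well, exposed 2 h at 37 C to titrations up to 46 uM final.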
# [12] = biological target: Mitogen-activated protein kinase 10 (Mus musculus) (UniProt Q61831); experiment: JNK3 AlphaScreen Assay (AID 530);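 further: kinase came from lysate of stimulated human HepG2 cells; signal reports phosphorylation of biotinylated GST-cJun 1-79 at Ser73 with 10 µM ATP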
# Outline: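 Compound titrations were preincubated 15 minutes at room temperature with substrate, antibody and pre-activated JNK3-containing HepG2 lysate. Reactions were started with 10 uM ATP and stopped with EDTA-containing bead buffer for AlphaScreen detection.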
# [13] = Cell Viability - N2a (AID 540; active means well fitted curve in the direction sought with a large enough effect; an effect the other way counts as inactive or inconclusive; further: nearly all actives have a fitted effect of over 45% in size)
# Outline: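 Mouse neuroblastoma N2a cells, 1500/well, exposed to compounds 40 h at 37 °C in complete medium. Viability measured as cellular ATP by CellTiter-Glo luminescence; AC50 from Hill fits of concentration-response.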
# [14] = Cell Viability - NIH 3T3 (AID 541; active means well fitted curve in the direction sought with a large enough effect; an effect the other way counts as inactive or inconclusive; further: nearly all actives have a fitted effect of over 25% in size)
# Outline: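 Mouse NIH 3T3 fibroblasts, 1000 cells/well, rested 5 hr at 37 °C, then exposed to compound for 40 hr at 37 °C in complete medium. Viability read as intracellular ATP by CellTiter-Glo luminescence; AC50 from Hill-equation fits of concentration-response data.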
# [15] = Cell Viability - HUV-EC-C (AID 542; active means well fitted curve in the direction sought with a large enough effect; an effect the other way counts as inactive or inconclusive; further: nearly all actives have a fitted effect of over 35% in size)
# Outline: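 HUV-EC-C human vascular endothelial cells, 1000/well, exposed to compound for 40 hr at 37 °C in complete medium. Intracellular ATP was read by CellTiter-Glo luminescence. AC50 came from Hill-equation fits of concentration-response data.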
# [16] = Cell Viability - H-4-II-E (AID 543; active means well fitted curve in the direction sought with a large enough effect; an effect the other way counts as inactive or inconclusive; further: nearly all actives have a fitted effect of over 35% in size)
# Outline: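 Rat hepatoma H-4-II-E cells, 1500 per well, treated 40 h at 37 °C in complete medium. Cellular ATP read by CellTiter-Glo luminescence; AC50 from Hill fits of concentration-response.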
# [17] = Cell Viability - SH-SY5Y (AID 544; active means well fitted curve in the direction sought with a large enough effect; an effect the other way counts as inactive or inconclusive; further: nearly all actives have a fitted effect of over 55% in size); details: SH-SY5Y neuroblastoma cell viability; at 92.2 µM (top of the series)
# Outline: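 SH-SY5Y human neuroblastoma cells (1500/well) incubated 5 h, then compound-treated 40 h at 37 °C in complete medium. Viability read as intracellular ATP by CellTiter-Glo luminescence after 20 min; AC50 from Hill-equation fits of qHTS concentration-response.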
# [18] = Cell Viability - Mesenchymal (AID 546; active means well fitted curve in the direction sought with a large enough effect; an effect the other way counts as inactive or inconclusive;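 further: cells exposed to compound for 40 hours before reading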)
# Outline: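 AC50 values reflect the drop in intracellular ATP in a human kidney mesenchymal line derived from normal glomeruli. Treatment lasts 40 hr at 37 °C in complete medium, and the signal comes from CellTiter-Glo luminescence.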
# [19] = biological target: 3',5'-cyclic-AMP phosphodiesterase 4B (Homo sapiens) (UniProt Q07343); experiment: qHTS Assay for Inhibitors of PDE-IV (AID 607; active means well fitted activation curve with a large enough effect in the main read-out, with a control signal flat, not every such curve was filed as active)
# Outline: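 Cell-based read-out of cAMP via a modified cyclic nucleotide-gated channel and membrane potential dye (535/590 nm) in HEK293 cells expressing PDE4 endogenously. Compounds tested up to 22.9 uM final; 100 uM RO 20-1724 reference.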
# Sequence of 3',5'-cyclic-AMP phosphodiesterase 4B (Homo sapiens) (Q07343 whole entry, looked up): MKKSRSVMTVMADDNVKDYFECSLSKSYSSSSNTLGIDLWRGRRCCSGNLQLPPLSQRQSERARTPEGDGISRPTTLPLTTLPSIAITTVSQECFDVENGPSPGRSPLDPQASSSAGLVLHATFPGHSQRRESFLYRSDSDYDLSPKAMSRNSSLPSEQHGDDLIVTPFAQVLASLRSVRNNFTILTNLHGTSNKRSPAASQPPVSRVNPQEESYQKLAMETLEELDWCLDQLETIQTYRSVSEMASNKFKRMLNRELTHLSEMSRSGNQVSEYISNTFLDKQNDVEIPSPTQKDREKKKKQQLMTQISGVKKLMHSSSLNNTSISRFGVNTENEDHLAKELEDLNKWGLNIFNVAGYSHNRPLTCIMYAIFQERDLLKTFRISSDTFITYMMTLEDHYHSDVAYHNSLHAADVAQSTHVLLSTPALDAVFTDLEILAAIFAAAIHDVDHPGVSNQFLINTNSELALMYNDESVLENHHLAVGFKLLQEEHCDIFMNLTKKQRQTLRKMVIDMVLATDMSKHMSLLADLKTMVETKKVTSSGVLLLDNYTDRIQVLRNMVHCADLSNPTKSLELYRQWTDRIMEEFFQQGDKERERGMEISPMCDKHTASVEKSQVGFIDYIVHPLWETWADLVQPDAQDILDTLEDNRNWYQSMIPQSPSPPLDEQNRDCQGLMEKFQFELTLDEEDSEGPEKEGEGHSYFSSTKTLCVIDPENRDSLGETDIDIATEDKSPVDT
# Sequence of Glucocorticoid receptor (Homo sapiens) (P04150 whole entry, looked up, the tested form may be a part): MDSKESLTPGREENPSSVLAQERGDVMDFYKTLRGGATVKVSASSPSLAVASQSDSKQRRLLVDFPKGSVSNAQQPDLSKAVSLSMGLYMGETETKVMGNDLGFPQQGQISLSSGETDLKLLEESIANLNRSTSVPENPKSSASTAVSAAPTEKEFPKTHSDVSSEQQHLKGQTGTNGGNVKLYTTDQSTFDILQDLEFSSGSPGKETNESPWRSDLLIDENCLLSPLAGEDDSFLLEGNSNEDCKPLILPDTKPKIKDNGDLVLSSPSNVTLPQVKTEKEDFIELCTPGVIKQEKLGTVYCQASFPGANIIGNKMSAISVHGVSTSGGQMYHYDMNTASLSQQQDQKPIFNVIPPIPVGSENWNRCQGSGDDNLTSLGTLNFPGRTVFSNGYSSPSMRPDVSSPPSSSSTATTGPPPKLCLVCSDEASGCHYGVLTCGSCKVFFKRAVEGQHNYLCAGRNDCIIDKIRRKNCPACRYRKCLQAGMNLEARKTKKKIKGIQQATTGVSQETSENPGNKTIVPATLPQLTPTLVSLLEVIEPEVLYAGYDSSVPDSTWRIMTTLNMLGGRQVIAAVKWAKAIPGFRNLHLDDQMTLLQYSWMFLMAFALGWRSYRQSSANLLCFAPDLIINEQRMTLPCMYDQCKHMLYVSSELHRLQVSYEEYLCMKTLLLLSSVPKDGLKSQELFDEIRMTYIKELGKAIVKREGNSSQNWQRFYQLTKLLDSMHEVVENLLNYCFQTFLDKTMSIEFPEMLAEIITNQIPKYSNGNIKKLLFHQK
# Sequence of Cytochrome P450 1A2 (Homo sapiens) (P05177 whole entry, looked up): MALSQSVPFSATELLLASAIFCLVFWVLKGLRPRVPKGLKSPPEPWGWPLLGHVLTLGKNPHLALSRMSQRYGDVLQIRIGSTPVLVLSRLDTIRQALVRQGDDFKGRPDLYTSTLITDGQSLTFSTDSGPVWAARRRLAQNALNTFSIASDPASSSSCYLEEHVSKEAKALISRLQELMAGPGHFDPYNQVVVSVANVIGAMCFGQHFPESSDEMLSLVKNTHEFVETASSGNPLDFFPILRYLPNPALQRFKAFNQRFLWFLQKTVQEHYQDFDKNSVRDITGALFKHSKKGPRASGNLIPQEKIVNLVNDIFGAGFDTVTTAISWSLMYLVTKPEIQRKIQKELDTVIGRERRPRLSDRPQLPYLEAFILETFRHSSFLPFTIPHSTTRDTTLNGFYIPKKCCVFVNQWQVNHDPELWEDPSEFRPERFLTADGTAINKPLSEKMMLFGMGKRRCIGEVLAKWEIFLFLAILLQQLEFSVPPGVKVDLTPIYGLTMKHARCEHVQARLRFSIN
Structure (SMILES),outcome [1],Potency [2],Potency [3],Potency [4],Potency [5],Potency [6],Potency [7],"activity change, negative = inhibition [8]",outcome [9],Potency [10],Potency [11],outcome [12],outcome [13],outcome [14],outcome [15],outcome [16],"viability change, negative = cytotoxic [17]",outcome [18],outcome [19]
Cc1cc(C)nc(NS(=O)(=O)c2ccc(N)cc2)n1,inactive,inactive,> 92 µM,> 92 µM,> 92 µM,> 92 µM,> 92 µM,-2.6%,inactive,> 20.6 µM,> 20.6 µM,inactive,inactive,inactive,inactive,inactive,-0.461%,inactive,inactive
Cc1cc(NC(=O)C2=C(O)c3ccccc3S(=O)(=O)N2C)no1,inactive,inactive,,,,,,-5.7% and 4.09%,inactive,> 20.6 µM,> 20.6 µM,inactive,,,,,,,inactive
CC(=O)NS(=O)(=O)c1ccc(N)cc1,inactive,inactive,> 92 µM,> 92 µM,> 92 µM,> 92 µM,> 92 µM,-1.44% and -25.8%,inactive,> 20.6 µM,> 20.6 µM,inactive,inactive,inactive,inactive,inactive,-13.1%,inactive,inactive
Cn1c([N+](=O)[O-])cnc1COC(N)=O,inactive,inactive,,,,,,-6.16% and -23.1%,inactive,> 20.6 µM,> 20.6 µM,inactive,,,,,,,inactive
O=C(O)c1ccccc1OP(=O)(O)O,inactive,inactive,,,,,,-20.2%,inactive,> 20.6 µM,> 20.6 µM,inactive,,,,,,,inactive
CCN(CC)CCOC(=O)C(c1ccccc1)c1ccccc1,inactive,5.01 µM (active),,,,,,-79.3% (active),inactive,> 20.6 µM,> 20.6 µM,inactive,,,,,,,
CC(=O)SC[C@@H](Cc1ccccc1)C(=O)NCC(=O)OCc1ccccc1,inactive,2.51 µM (active),,,,,,-12%,inactive,> 20.6 µM,> 20.6 µM,inactive,,,,,,,inactive
CN/C(=C\[N+](=O)[O-])NCCSCc1csc(CN(C)C)n1,inactive,inactive,,,,,,-2.1%,inactive,> 20.6 µM,> 20.6 µM,inactive,,,,,,,inactive
CC[N+](CC)(CC(=O)Nc1c(C)cccc1C)Cc1ccccc1,inactive,inactive,,,,,,,inactive,,,inactive,,,,,,,inactive
CCCCOC(=O)c1ccc(N)cc1,inactive,,> 92 µM,> 92 µM,> 92 µM,> 92 µM,> 92 µM,-8.04%,inactive,> 20.6 µM,> 20.6 µM,inactive,inactive,inactive,inactive,inactive,-11.2%,inactive,inactive
Nc1ccc(S(=O)(=O)c2ccc(N)cc2)cc1,inactive,,> 92 µM,> 92 µM,> 92 µM,> 92 µM,> 92 µM,-0.066% and 13.8%,inactive,,,inactive,inactive,,inactive,inactive,-10.9%,inactive,inactive
O=C(Cn1ccnc1[N+](=O)[O-])NCCO,inactive,inactive,,,,,,-5.19%,inactive,,,inactive,,,,,,,inactive
CN1CCCN=C1COC(=O)C(O)(c1ccccc1)C1CCCCC1 (stereo unspecified),inactive,,,,,,,-84.1% (active),inactive,> 20.6 µM,,,,,,,,,
NC(N)=NS(=O)(=O)c1ccc(N)cc1,inactive,inactive,,,,,,-6.04% and -19.4%,inactive,> 20.6 µM,> 20.6 µM,inactive,,,,,,,inactive
